PubChem BioAssay (EPA / NIEHS)
Active and inactive are the calls of the source. Rule for the calls: active = hit-call score of the fitted dose curve at least 0.9, where 1 is the maximum; inactive = score below 0.9.

Columns and labels:
Settings in all cases: mRNA level, 48 h; actives raise or lower the signal
Caspase-3 (Homo sapiens) = Caspase-3 (Homo sapiens) (UniProt P42574); experiment: LTEA_HepaRG_CASP3: Life Technologies and Expression Analysis (LTEA) Assay for cysteine-aspartic acid protease (CASP3) using HepaRG (AID 2283477)
Sequence of Caspase-3 (Homo sapiens) (P42574 whole entry, looked up): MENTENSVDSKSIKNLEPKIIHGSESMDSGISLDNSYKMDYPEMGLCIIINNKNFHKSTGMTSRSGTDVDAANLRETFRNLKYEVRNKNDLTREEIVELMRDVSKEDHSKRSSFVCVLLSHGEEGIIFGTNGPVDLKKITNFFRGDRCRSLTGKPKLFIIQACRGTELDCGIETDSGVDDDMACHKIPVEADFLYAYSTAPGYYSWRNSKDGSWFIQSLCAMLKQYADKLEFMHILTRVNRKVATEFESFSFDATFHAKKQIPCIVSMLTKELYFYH
Summary of the method: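 Expression of CASP3 was quantified by TaqMan qRT-PCR against three housekeeping genes (ACTB, GAPDH, POLR2A), bidirectionally versus 0.5% DMSO. HepaRG cultures received compounds in duplicate, top 100 uM with half-log steps, for 48 h in serum-free induction medium.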

[1] = read-out: Cytochrome P450 (CYP1A2), CYP1A2 (gene 1544); experiment: LTEA_HepaRG_CYP1A2: Life Technologies and Expression Analysis (LTEA) Assay for Cytochrome P450 (CYP1A2) using HepaRG (AID 2283479);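 for AC50: TaqMan qRT-PCR transcript level normalized to ACTB GAPDH and POLR2A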
Summary of the method: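 CYP1A2 transcript measured by TaqMan qRT-PCR against three housekeeping genes after 48-hour chemical exposure of HepaRG cells. Eight-point half-log series topping at 100 uM in 0.5% DMSO, duplicates; gain or loss fitted relative to vehicle.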

[2] = read-out: Cytochrome P450 (CYP2B6), CYP2B6 (gene 1555); experiment: LTEA_HepaRG_CYP2B6: Life Technologies and Expression Analysis (LTEA) Assay for Cytochrome P450 (CYP2B6) using HepaRG (AID 2283481)
Summary of the method: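 CYP2B6 transcript level quantified by qRT-PCR against three housekeeping genes, fitted bidirectionally relative to DMSO. HepaRG cultures received chemicals for 48 h, 8-point half-log series from 100 uM in 0.5% DMSO, duplicate wells, serum-free induction medium.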

[3] = read-out: Cytochrome P450 2C19 (Homo sapiens) (UniProt P33261); experiment: LTEA_HepaRG_CYP2C19: Life Technologies and Expression Analysis (LTEA) Assay for CYP2C19 using HepaRG (AID 2283482)
Summary of the method: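 CYP2C19 transcript levels by qRT-PCR, normalized to three housekeeping genes, in HepaRG cells after 48 h chemical exposure. Eight-point half-log series topping at 100 uM, 0.5% DMSO vehicle. Increases and decreases both fitted against DMSO.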

CYP2C8 (gene 1558) = experiment: LTEA_HepaRG_CYP2C8: Life Technologies and Expression Analysis (LTEA) Assay for CYP2C8 using HepaRG (AID 2283483)
Summary of the method: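 CYP2C8 mRNA induction or loss, by qRT-PCR normalized to ACTB/GAPDH/POLR2A, is read in HepaRG cells after 48 h treatment. Concentrations run from 100 uM down in half-log dilutions, with 0.5% DMSO as vehicle and baseline.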

CYP2C9 (gene 1559) = experiment: LTEA_HepaRG_CYP2C9: Life Technologies and Expression Analysis (LTEA) Assay for CYP2C9 using HepaRG (AID 2283484)
Summary of the method: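 Cells plated 48 h, switched to serum-free induction medium, then treated in duplicate for 48 h at eight concentrations (max 100 uM, 0.5% DMSO). RNA then analysed by qRT-PCR for CYP2C9; curves fitted in both directions relative to DMSO.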

CYP2E1 (gene 1571) = experiment: LTEA_HepaRG_CYP2E1: Life Technologies and Expression Analysis (LTEA) Assay for CYP2E1 using HepaRG (AID 2283485)
Summary of the method: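 Differentiated HepaRG cells were treated in duplicate for 48 h with chemicals in 0.5% DMSO, from 100 uM downward in half-log dilutions. RNA was then analysed by qRT-PCR for CYP2E1 induction or loss.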

[4] = read-out: cysteine-aspartic acid protease (CASP8), CASP8 (gene 841); experiment: LTEA_HepaRG_CASP8: Life Technologies and Expression Analysis (LTEA) Assay for cysteine-aspartic acid protease (CASP8) using HepaRG (AID 2283480)
Summary of the method: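 HepaRG, 48 h exposure, duplicate wells; 8 conc, half-log from 100 uM, 0.5% DMSO. Serum-free induction medium. CASP8 mRNA by TaqMan qRT-PCR, norm. ACTB/GAPDH/POLR2A; gain/loss fitted vs DMSO.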

[5] = read-out: Cytochrome P450 (CYP24A1), CYP24A1 (gene 1591); experiment: LTEA_HepaRG_CYP24A1: Life Technologies and Expression Analysis (LTEA) Assay for Cytochrome P450 (CYP24A1) using HepaRG (AID 2283478)
Summary of the method: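 mRNA of CYP24A1 quantified by TaqMan qRT-PCR (ACTB/GAPDH/POLR2A normalization) after 48 h chemical exposure of HepaRG cells, top concentration 100 uM, half-log steps, 0.5% DMSO vehicle, duplicates. Curves fitted bidirectionally against DMSO baseline.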

Measured: AC50

Sequence of Cytochrome P450 2C19 (Homo sapiens) (P33261 whole entry, looked up): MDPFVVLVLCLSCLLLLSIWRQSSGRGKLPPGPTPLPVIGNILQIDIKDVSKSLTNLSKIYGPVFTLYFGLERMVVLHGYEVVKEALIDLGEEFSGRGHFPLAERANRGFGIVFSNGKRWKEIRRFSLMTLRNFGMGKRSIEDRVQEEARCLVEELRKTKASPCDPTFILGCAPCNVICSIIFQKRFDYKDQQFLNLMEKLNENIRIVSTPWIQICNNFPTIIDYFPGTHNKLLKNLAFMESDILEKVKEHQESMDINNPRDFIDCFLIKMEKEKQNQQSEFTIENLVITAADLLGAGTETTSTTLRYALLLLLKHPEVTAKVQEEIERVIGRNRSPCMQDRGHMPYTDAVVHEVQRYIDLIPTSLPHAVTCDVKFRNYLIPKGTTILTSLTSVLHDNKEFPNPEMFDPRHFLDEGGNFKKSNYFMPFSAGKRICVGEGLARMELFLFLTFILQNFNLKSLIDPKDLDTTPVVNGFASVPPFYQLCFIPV

CCc1cc(C2=C(C(=O)O)N(c3ccccc3C(F)(F)F)S(=O)(=O)c3ccccc32)cc2c1OCO2
active: [2] 90.5 µM | [3] 91.9 µM | CYP2C8 (gene 1558) 91.7 µM | CYP2C9 (gene 1559) 86.1 µM | CYP2E1 (gene 1571) 56.8 µM
inactive: Caspase-3 (Homo sapiens) | [1]

COC(=O)[C@H]1[C@H]2C[C@@H]3c4[nH]c5cc(OC)ccc5c4CCN3C[C@H]2C[C@@H](OC(=O)c2cc(OC)c(OC)c(OC)c2)[C@@H]1OC
inactive: Caspase-3 (Homo sapiens) | [4]
active: [1] 9.74 µM | [2] 61.7 µM | [3] 63.4 µM | CYP2C8 (gene 1558) 63.5 µM | CYP2C9 (gene 1559) 60.9 µM | CYP2E1 (gene 1571) 49.3 µM

O=C(Oc1ccccc1)c1cccc(C(=O)Oc2ccccc2)c1
active: [1] 52.2 µM | [2] 15.9 µM
inactive: Caspase-3 (Homo sapiens) | [3] | CYP2C8 (gene 1558) | CYP2C9 (gene 1559) | CYP2E1 (gene 1571)

C#CC(O)C(CC)CCCC (stereo not drawn)
active: [2] 24.4 µM
inactive: Caspase-3 (Homo sapiens) | [1] | [3] | CYP2C9 (gene 1559) | CYP2E1 (gene 1571)

CC(C)NCC(O)c1ccc(O)c(O)c1 (stereo not drawn)
inactive: Caspase-3 (Homo sapiens)
active: [1] 0.204 µM | [2] 0.132 µM | CYP2C9 (gene 1559) 0.175 µM | CYP2E1 (gene 1571) 0.304 µM

CCOCCOCCO
inactive: Caspase-3 (Homo sapiens) | [1] | [4] | [2] | [3] | CYP2C8 (gene 1558) | CYP2C9 (gene 1559) | CYP2E1 (gene 1571)

O=C(O)CC(O)(CC(=O)O)C(=O)O
inactive: Caspase-3 (Homo sapiens) | [1] | [2] | [3] | CYP2C9 (gene 1559) | CYP2E1 (gene 1571)

CC(C)(C)c1ccccc1
inactive: Caspase-3 (Homo sapiens) | [5] | [1] | [2] | [3] | CYP2C8 (gene 1558) | CYP2C9 (gene 1559) | CYP2E1 (gene 1571)

C/C=C/C=C/C(=O)O
inactive: Caspase-3 (Homo sapiens) | [1] | [2] | [3] | CYP2C8 (gene 1558) | CYP2C9 (gene 1559) | CYP2E1 (gene 1571)

CC(C)c1cccc(C(C)C)c1NC(=O)NS(=O)(=O)c1cc(C(C)(C)O)co1
active: [2] 5.18 µM | [3] 8.04 µM | CYP2E1 (gene 1571) 33.9 µM
inactive: Caspase-3 (Homo sapiens) | [1] | [4] | CYP2C8 (gene 1558) | CYP2C9 (gene 1559)

CCCCc1nc2cccnc2n1Cc1ccc(-c2ccccc2-c2nnn[nH]2)cc1
active: [2] 10.4 µM | CYP2E1 (gene 1571) 28.6 µM
inactive: Caspase-3 (Homo sapiens) | [1] | [4] | [3] | CYP2C8 (gene 1558) | CYP2C9 (gene 1559)

CC(=O)S[C@H](C(=O)N[C@H]1Cc2ccccc2[C@H]2CCC[C@@H](C(=O)O)N2C1=O)C(C)C
inactive: Caspase-3 (Homo sapiens) | [1] | [4] | [2] | [3] | CYP2C8 (gene 1558) | CYP2C9 (gene 1559)

CC(COCC(C)OC(=O)c1ccccc1)OC(=O)c1ccccc1 (stereo not drawn)
inactive: Caspase-3 (Homo sapiens) | [1] | [4] | [2] | [3] | CYP2C8 (gene 1558) | CYP2C9 (gene 1559) | CYP2E1 (gene 1571)

NCCOCCOCCN
inactive: Caspase-3 (Homo sapiens) | [1] | [4] | [2] | [3] | CYP2C9 (gene 1559) | CYP2E1 (gene 1571)

CN(C)CCCN1c2ccccc2Sc2ccc(Cl)cc21
inactive: Caspase-3 (Homo sapiens) | [5] | CYP2C8 (gene 1558) | CYP2C9 (gene 1559)
active: [1] 19.4 µM | [2] 2.21 µM | CYP2E1 (gene 1571) 13.3 µM

CCCCCCCC(=O)OC
inactive: Caspase-3 (Homo sapiens) | [5] | [1] | [4] | [2] | [3] | CYP2C9 (gene 1559) | CYP2E1 (gene 1571)

Cc1ccc(-c2cc(C(F)(F)F)nn2-c2ccc(S(N)(=O)=O)cc2)cc1
active: [1] 15.8 µM | [2] 90.2 µM | [3] 23.6 µM | CYP2E1 (gene 1571) 38.2 µM
inactive: Caspase-3 (Homo sapiens) | CYP2C9 (gene 1559)

O=NO
inactive: Caspase-3 (Homo sapiens) | [1] | [2] | [3] | CYP2C8 (gene 1558) | CYP2C9 (gene 1559) | CYP2E1 (gene 1571)

N[C@@H](Cc1c[nH]c2ccccc12)C(=O)O
inactive: Caspase-3 (Homo sapiens) | [5] | [2] | [3] | CYP2C9 (gene 1559) | CYP2E1 (gene 1571)
active: [1] 14.4 µM

Nc1nc(Cl)nc2c1ncn2[C@H]1C[C@H](O)[C@@H](CO)O1
active: [1] 0.715 µM | [2] 1.22 µM | [3] 2.05 µM | CYP2C9 (gene 1559) 1.07 µM | CYP2E1 (gene 1571) 0.879 µM
inactive: Caspase-3 (Homo sapiens) | [5]

OCC(CO)n1cnc(-c2ccc(F)cc2)c1-c1ccnc(Oc2ccccc2)n1
active: [2] 22.6 µM | [3] 12.4 µM | CYP2E1 (gene 1571) 15.5 µM
inactive: Caspase-3 (Homo sapiens) | [1] | [4] | CYP2C8 (gene 1558) | CYP2C9 (gene 1559)

CC(=O)OCC(COC(C)=O)OC(C)=O
inactive: Caspase-3 (Homo sapiens) | [5] | [1] | [2] | [3] | CYP2C9 (gene 1559) | CYP2E1 (gene 1571)

CCCC[C@H]1CN(CC2CCOCC2)C(=O)OC12CCN(C1(C)CCN(C(=O)c3c(C)ncnc3C)CC1)CC2
inactive: Caspase-3 (Homo sapiens) | [1] | [2] | [3] | CYP2C8 (gene 1558) | CYP2C9 (gene 1559) | CYP2E1 (gene 1571)

O=C1NC(=O)C(c2ccccc2)(c2ccccc2)N1
inactive: Caspase-3 (Homo sapiens) | CYP2C9 (gene 1559)
active: [1] 50 µM | [2] 1.18 µM | [3] 14.1 µM | CYP2C8 (gene 1558) 13.1 µM | CYP2E1 (gene 1571) 29.7 µM

CC(C)OC(=O)C(C)(C)Oc1ccc(C(=O)c2ccc(Cl)cc2)cc1
active: [1] 28.1 µM | [2] 63.3 µM
inactive: Caspase-3 (Homo sapiens) | [5] | [3] | CYP2C9 (gene 1559) | CYP2E1 (gene 1571)
